Only a selection was taken, and hits are over-represented in it overall.
ST2 IL33 inh – inhibitors of human ST2 (IL1RL1) binding to IL-33; AID 1259354; AlphaLISA ST2-Fc/biotin-IL-33 interaction, 1 h; Q01638; inhibition, % for hits at 17 µM; hit rate 2.3% among 78,000; in the data active = inhibition above about 30%
Target sequence (Q01638 whole entry, looked up): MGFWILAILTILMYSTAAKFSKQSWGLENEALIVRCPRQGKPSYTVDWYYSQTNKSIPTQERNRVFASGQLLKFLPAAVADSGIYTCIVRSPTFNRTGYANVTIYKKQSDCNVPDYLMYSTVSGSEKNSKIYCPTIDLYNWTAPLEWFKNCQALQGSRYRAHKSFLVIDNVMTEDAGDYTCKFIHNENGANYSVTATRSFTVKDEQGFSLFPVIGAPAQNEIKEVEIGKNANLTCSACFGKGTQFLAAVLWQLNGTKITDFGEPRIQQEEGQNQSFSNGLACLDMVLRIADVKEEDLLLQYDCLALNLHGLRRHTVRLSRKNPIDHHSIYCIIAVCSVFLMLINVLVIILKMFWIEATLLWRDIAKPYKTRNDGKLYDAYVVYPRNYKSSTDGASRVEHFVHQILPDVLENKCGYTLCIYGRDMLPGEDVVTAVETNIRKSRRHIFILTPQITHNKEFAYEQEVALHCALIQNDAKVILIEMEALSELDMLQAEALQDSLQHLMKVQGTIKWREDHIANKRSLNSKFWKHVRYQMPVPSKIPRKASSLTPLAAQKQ
Starred values were filed as active, the others as inactive; i = inactive.

SMILES	ST2 IL33 inh
Cc1ccc2nc(-c3ccccn3)c(Nc3ccc4c(c3)OCO4)n2c1	32%*
Brc1ccc2nc(-c3ccccn3)c(Nc3ccccc3)n2c1	i
N#Cc1c(NC(=O)COc2cccc3ccccc23)sc2c1CCCC2	i
CN(C)c1ccc(C2SCCN2C(=O)c2ccc([N+](=O)[O-])cc2)cc1 (configuration not stated)	30%*
O=[N+]([O-])CC(SCCO)c1ccc(O)cc1 (configuration not stated)	i
CCn1c(/C=C/c2ccc(F)cc2)nc2ccccc2c1=O	i
O=C(Oc1cc(O)c2c(c1)O[C@@H](c1ccc(O)c(O)c1)[C@H](O)C2)c1cc(O)c(O)c(O)c1	i
Cc1ccc(-n2nc3c(c2NC(=O)C(C)(C)C)CSC3)cc1	i
Cn1cc(/C=C2\C(=O)NN(c3ccccc3)C2=O)c2ccccc21	i
O=C(NCCN1CCN(c2ncccn2)CC1)C1CCOC1 (configuration not stated)	i
Cc1nc(C(F)(F)F)nc(-c2cccc3[nH]ccc23)c1C	i
CC(C)c1ccc(C2SCC(=O)N2CCN2CCCCC2)cc1 (configuration not stated)	i
CCOc1ccc(S(=O)(=O)Nc2ccc(F)cc2)c2cccnc12	i
COc1ccc2nc(C)cc(Nc3ccccc3OC)c2c1	i
O=C1NN(c2ccc(F)cc2)C(=O)/C1=C\c1cccn1-c1ccc([N+](=O)[O-])cc1	31%*
Cc1ccc(NS(=O)(=O)c2ccc3[nH]c(=O)c(=O)[nH]c3c2)cc1Cl	i
NC(=O)CNC(=O)C1=C[C@@H](NC(=O)Cc2cccs2)[C@@H](O)[C@H](O)C1	i
CC(=O)NC(C(N)=O)C(SCc1ccccc1)c1c[nH]c2ccccc12 (configuration not stated)	i
COc1cc(/C=C2\C(=O)N(c3ccc(Cl)c(C(=O)O)c3)N=C2C)c([N+](=O)[O-])cc1OC	64%*
COc1ccc(-c2c3c(=O)n(C)c(=O)n(C)c3c3cccnn23)cc1	i
CC(C)Oc1cccc(C(=O)Nc2cc(-c3nc4ncccc4o3)ccc2Cl)c1	i
CCC(CC)NC1CC(=O)N(CC)C1 (configuration not stated)	i
CCSC1=N/C(=C\c2ccc(C)s2)C(=O)S1	57%*
COc1ccccc1Oc1ncccc1CNC(=O)c1c(Cl)cnn1C	i
CC(=O)N1c2c(cc(Br)cc2S(=O)(=O)NCc2ccc(Cl)cc2)CC1C (configuration not stated)	i
SMILES	ST2 IL33 inh
O=C(COc1ccc(Br)cc1)N1CCCC1	i
N#Cc1c(-n2cccc2C=O)sc2c1CCCC2	i
Cc1[nH]c(=O)[nH]c(=O)c1-c1ccc(-n2cccn2)cc1	i
COc1ccc2cc3cc(C(=O)Nc4cccc(Cl)c4)oc3nc2c1	36%*
CC(=O)c1ccc(NC(=O)O[C@@H]2CO[C@H]3[C@@H]2OC[C@@H]3NC(=O)c2cccs2)cc1	i
O=C(CN1C(=O)/C(=C/c2ccccc2F)Sc2ccccc21)NC1CCCCCC1	i
CCOc1ccc(N2C(=O)CC(N3CCN(c4ccc(F)cc4)CC3)C2=O)cc1 (configuration not stated)	i
COc1ccc(C(=O)n2c(=O)oc3ccc(Cl)cc32)cc1	i
N#C/C(=C\c1ccccc1[N+](=O)[O-])c1nc(-c2ccccc2)cs1	50%*
Cc1ccc(-c2cc(=O)c(=O)[nH][nH]2)cc1	i
CC(C)(C)c1nnc([C@H]2CCN(Cc3ccc(F)cc3)C2)o1	i
Cc1ccc(S(=O)(=O)ON=C2C=CC(=O)C=C2)cc1	47%*
CCN1C(=O)/C(=C2/Sc3ccc(OC)cc3N2C)SC1=Nc1ccc(C(C)=O)cc1	i
Cc1n[nH]c(C)c1CCC(=O)N1CCC2(CC1)C(=O)Nc1ccccc12	i
Cc1ccc(NC(=O)CC(=O)NC(c2ccncc2)c2ccccc2C)cc1 (configuration not stated)	i
CCOc1cc2c(cc1-c1nccn1Cc1cnn(C)c1C)CCC2	i
Cc1csc2ncc(C(=O)NCc3ccc(F)cc3)c(=O)n12	i
O=C(Nc1cccc([N+](=O)[O-])c1)c1cc(I)ccc1Cl	i
CC(NC(=O)CN1C(=O)/C(=C\c2cccc(Cl)c2)Sc2ccccc21)c1ccccc1 (configuration not stated)	i
Cc1ccccc1-n1cc(-c2ccnc(NC3CCNCC3)n2)cn1	i
C=CC(C)(O)CC[C@H]1C(=C)CCC2[C@](C)(C(=O)O)CCC[C@@]21C (some centres not stated)	i
Cc1c(CC(Cl)(Cl)Cl)c2c(n1-c1ccc([N+](=O)[O-])cc1)CCCC2=O	41%*
CC(C)c1nccn1C(C)C(=O)N1CCc2ccccc2C1 (configuration not stated)	i
CC1CCc2cc(F)ccc2N1S(C)(=O)=O (configuration not stated)	i
CCCCc1ncc(CN2CCCC3(CCNCC3)CC2)[nH]1	i
